Measurements taken from the supplement of paper PMC6555819.

How the values were obtained:
Assay in all cases: PBM binding z-score (relative to random genomic background probes); higher = stronger binding; sequences stand for … in GC…GCGATTGACAGCGTAGAATGAAGG
[1] = system: RARb homodimer (NR concentration 270 nM)
Summary of the method: (§1)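 Regression normalization was applied to scanned fluorescence from custom Agilent 4×180K protein-binding microarrays. Before scanning, arrays were incubated 1 h with ligand-free nuclear receptor dimers, and binding was detected with antibodies against each partner (one per run). Binding z-scores use the random background probes as reference.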

[2] = system: RARg:RXRa (NR concentration 270 nM, RXRa partner concentration 90 nM)
Summary of the method: as §1

[3] = system: RARg homodimer (NR concentration 270 nM)
Summary of the method: as §1

[4] = system: RXRa DBDmut IVT, anti-RXR (DBD mutation: RXRa K156A/R161A, NR concentration 90 nM)
Summary of the method: as §1

[5] = system: RXRa homodimer (NR concentration 180 nM)
Summary of the method: as §1

[6] = system: THRa:RXRa (NR concentration 90 nM, RXRa partner concentration 90 nM)
Summary of the method: as §1

[7] = system: THRa homodimer (NR concentration 90 nM)
Summary of the method: as §1

[8] = system: VDR homodimer (NR concentration 270 nM)
Summary of the method: as §1

Row | Sequence | PBM binding z-score [1] | PBM binding z-score [2] | PBM binding z-score [3] | PBM binding z-score [4] | PBM binding z-score [5] | PBM binding z-score [6] | PBM binding z-score [7] | PBM binding z-score [8]
1 | AGAATGAGGTTAACATCAGGGAAACAGAATACAT | 0.933 | 2.72 | 2.01 | 1.29 | 3.24 | 2.91 | 0.858 | 0.64
2 | GTAGACAGGTGAAACGCAGGTAACTCAGGGTGGC | 0.348 | 0.896 | 0.286 | -0.661 | 0.743 | 1.43 | -0.349 | -0.271
3 | ACAGACAGGTGAGTGAAGGTAAGTCAGCTGGACG | 0.373 | 0.45 | 0.335 | -0.68 | 0.274 | 1.03 | -0.473 | -0.657
4 | CCAGACAGGTGAGAAGGTAACTCCGCCTCGATTA | 0.57 | 0.45 | 0.417 | -0.0199 | 0.0477 | 0.0136 | 0.252 | -0.0348
5 | CCTATTAGTCGACCATAAGGGCAACCGAAGCTCG | 1.55 | 0.761 | 0.875 | 0.45 | 0.505 | 1.33 | 0.896 | 0.533
6 | GGAACGAGCGCATTCGAGTTGATAGCATGGCGAT | -0.974 | -0.544 | -0.227 | 0.0101 | -0.607 | -0.857 | -1.27 | -0.406
7 | TCTAGTTGGTGAAAGGTCACACACTCGAAATGCG | 4.86 | 6.24 | 5.72 | 1.95 | 7.42 | 3.97 | 2.01 | 2.58
8 | TCATATAGGTAAAGGTGAAAGTAGAACGATATGA | 1.35 | 1.71 | 1.43 | 0.637 | 2.2 | 1.36 | -0.513 | -0.148
9 | TCTGCTATGTCAGTTGGTCAGCTAACGAGCTGCC | 0.0404 | -0.0925 | -0.134 | 0.0834 | -0.0847 | -0.538 | -1.16 | -0.982
10 | CAAACTAGGTGAAGGTCAAAGTCGGTTTGTGCCA | 3.92 | 4.07 | 4.37 | 1.5 | 4.34 | 3.14 | 0.696 | 2.23
11 | ATATGTAGGTTAGCTGGGGTCATTCGGACTAGGC | 3.59 | 4.28 | 2.86 | 2.17 | 5.36 | 5.12 | 3.5 | 5.38
12 | CGTCCAAGGTCAAAGCTAGGTCAGTGAAAGCATT | 5.03 | 7.9 | 7.36 | 4.1 | 6.47 | 4.57 | 2.86 | 3.7
13 | TCTTGTAGATCAAGCAGGGTAAGAAAGCCTGAGT | -0.297 | -0.27 | -0.38 | 0.436 | -0.147 | 1.2 | -0.451 | 0.209
14 | GCCATTAGTTGAAAGGGCAACCGAATGATTCTCG | 2.22 | 1.54 | 1.32 | 0.641 | 1.24 | 0.595 | -0.31 | -0.125
15 | ACTTACGGGTCAACGAGGTTATAACACGCGTATA | 3.71 | 5.74 | 5.07 | 3.22 | 6.33 | 4.34 | 1.32 | 4.13
16 | CCTACTGGGCCTTCAGGTCATTGATATCAACGTT | 2.18 | 1.13 | 1.39 | -0.0421 | 0.791 | 3.15 | 3.23 | 1.64
17 | CGAACTAGGTCAAGGACAGTGAATCTCCGCACGC | 3.01 | 3.95 | 4.49 | 1.42 | 2.57 | 3.25 | 2.14 | 0.847
18 | TGAATGAGGATAAAGATCAGGGAACGTGGCGTCG | -0.895 | 0.0209 | 0.399 | -0.871 | -0.0726 | 1.33 | 0.0902 | -0.316
19 | CCGACTGGGGCAAAGATTACCATACTCAGTACGA | -0.379 | 0.0799 | 0.405 | 0.314 | -0.0917 | -0.407 | -0.518 | -0.37
20 | TTACCCAGGTGAAGGTCGTTGATCCCTCTGTAGA | 1.33 | 0.65 | 0.626 | -0.428 | 1.31 | 1.91 | 0.888 | 1.26
21 | CAAACTAGGTCACCGGAAGGTCAAAGCCCGCATG | 5.35 | 8.33 | 7.37 | 1.48 | 6.03 | 4.42 | 2.96 | 3.25
22 | ACTATTAGTTGAGACGAGCGCAACCGATAGGTTG | -0.567 | -0.546 | 0.138 | -0.188 | -0.211 | -0.381 | -0.708 | -0.0904
23 | TATACACGGTCAAAGGCCAGAGTACGAATGTCGA | 2.33 | 2.53 | 2.87 | 0.0328 | 1.45 | 0.581 | -0.253 | 0.761
24 | GCTCGGAGGACAAGGTCATAGCTTTGTCCGTAGA | 3.41 | 4.23 | 3.99 | 1.8 | 4.34 | 3.56 | 2.14 | 2.26
25 | GCTGCTAGGACAACTGATGGTCAGCTAAAGCTCG | 0.137 | -0.166 | 0.37 | -0.0279 | -0.722 | 0.434 | -0.447 | -1.49
26 | ATATGTAGGTTATCGGGTCATTCTGTTTGCGCAT | 2.91 | 3.37 | 2.21 | 1.77 | 3.44 | 3.38 | 2.96 | 3.53
27 | CGTCCAAGGTCAGCAGGACAGTGAAAGCGACGTG | 3.89 | 5.05 | 6.09 | 2.33 | 3.68 | 3.72 | 1.9 | 0.589
28 | AGAATGAGGGCACGCTGAGTTGATAGCAGAGTAG | 1.3 | 2.28 | 2.15 | 2.2 | 1.7 | 2.53 | 0.735 | 2.08
